PNC inhibitor = High Content Assay for Compounds that inhibit the Assembly of the Perinucleolar Compartment; PC3M PTB-GFP, PNC prevalence imaging, 16 h; stronger effect = lower value; activity change (PNC), negative = inhibition, % at 10 µM; 140,000 compounds, 3.1% hits; AID 2417, 2010;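 active means readout at or below -70, meaning at least 70% loss of cells showing the perinucleolar compartment, a nuclear body marking cancer cells; inconclusive means readout between -30 and a set limit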;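 further: plate controls were DMSO wells for no effect and camptothecin positive control wells for full effect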
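Read-out is percentage of cells bearing a perinucleolar compartment, from automated 20x imaging of fixed, Hoechst-stained PC3M PTB-GFP cells. Cells were seeded 4 h, then exposed 16 h to compound (23 nl of library stock) in duplicate plates.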
HPGD block = qHTS Assay for Inhibitors of HPGD (15-Hydroxyprostaglandin Dehydrogenase). purified HPGD, NADH fluorescence kinetic, PGE2 substrate. Potency, µM, inactives show top-dose activity change, negative = inhibition, most hits filed as inhibitors. 150,000 compounds, 4.3% hits. AID 894, 2007; further: potency means the concentration at half of the fitted maximal effect
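20 nM HPGD preincubated 15 min at room temperature with compound in 50 mM Tris-HCl pH 8, 0.01% Tween 20. Started with 1 mM NAD+ and 30 uM prostaglandin E2; NADH fluorescence (360/450 nm) read 5 times over 30-s intervals, last minus first.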
ALDH1A1 block = qHTS Assay for Inhibitors of Aldehyde Dehydrogenase 1 (ALDH1A1) | Aldehyde dehydrogenase 1A1 (Homo sapiens), P00352 | Purified ALDH1A1, NADH fluorescence, propionaldehyde substrate | Potency, µM (titrated, usually from 75.3 µM), for the others: at the highest dose activity, negative = inhibition, actives largely listed as inhibitors | 220,000 compounds, 7.3% hits;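 further: potency means the concentration at half of the fitted maximal effect; plate controls were no enzyme wells and a reference inhibitor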
Target sequence (P00352 whole entry, looked up): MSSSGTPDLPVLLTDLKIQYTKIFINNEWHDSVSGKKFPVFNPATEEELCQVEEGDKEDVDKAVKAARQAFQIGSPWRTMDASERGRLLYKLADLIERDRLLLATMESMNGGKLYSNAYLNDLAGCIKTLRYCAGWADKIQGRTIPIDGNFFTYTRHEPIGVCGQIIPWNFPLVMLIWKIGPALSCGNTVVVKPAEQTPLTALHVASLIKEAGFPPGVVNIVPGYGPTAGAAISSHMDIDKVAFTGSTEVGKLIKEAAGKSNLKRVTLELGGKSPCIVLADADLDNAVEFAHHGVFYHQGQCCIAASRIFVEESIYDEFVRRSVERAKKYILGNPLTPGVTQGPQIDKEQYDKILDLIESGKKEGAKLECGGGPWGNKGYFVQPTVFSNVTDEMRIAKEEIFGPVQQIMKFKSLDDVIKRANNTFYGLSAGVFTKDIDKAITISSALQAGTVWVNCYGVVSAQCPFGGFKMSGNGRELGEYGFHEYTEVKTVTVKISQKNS
Starred values were filed as active, the others as inactive; u = inconclusive; x = no result given; [ ] = another dose, or the depositor's remark. Most compounds without a hit are left out; they make up all but 11% or so of the library. Unless noted, the call rests on the fitted dose curve; in most records, active means well fitted inhibition curve with a large enough effect (not every such curve was filed as active); inconclusive means small, poorly fitted or top-dose-only effect, or another doubt; inactive means no such curve, though single readings can be large or run the other way. Unless noted, on the % scale 0 is the no-effect control and ±100 the full control effect.

SMILES | PNC inhibitor | HPGD block | ALDH1A1 block
Cc1nnc(NC(=O)CCNC(=O)c2ccccc2Cl)s1 | x | x | 4%
COc1ccc(/C=N/NC(=O)c2c(C)nnn2-c2nonc2N)cc1OC | x | x | -11%
CC(C)(C)C(=O)NNC(=O)c1cc2sccc2s1 | x | x | 6%
CC(=O)Nc1nc(-c2ccccc2)ns1 | -100* | -7% | 4%
COc1ccc(-c2cc(C(=O)N3CC4(C)CC3CC(C)(C)C4)no2)cc1OC (stereo not drawn) | 13 | -25% | -15%
CCC(=O)OCn1nnc2ccccc2c1=O | x | x | -2%
C/C(CCC(=O)OC[C@@H]1O[C@H](C#Cc2ccccc2)C=C[C@@H]1Oc1ccc(C)cc1)=N/O[C@@H](C)c1cn([C@H](CO)Cc2ccccc2)nn1 | x | x | -6%[13.5 µM]
O=C(NC1CCCCC1)N1CCN(Cc2ccco2)CC1 | x | x | 1%
C/C(CCN1CCCCc2nc(C)c(C)cc21)=N\OC[C@@H](O)[C@@H]1O[C@@H]2OC(C)(C)O[C@@H]2[C@H]1O | x | x | -16%[13.5 µM]
O=c1cc(NCCc2ccccc2)c2ccccc2o1 | x | x | -7%
C=CCCCCCCCCC(=O)NN | -9 | -8% | 14µM*
Cc1ccc(NC(=O)c2sccc2SCc2cccc(C(F)(F)F)c2)cc1 | 54 | -26% | -4%
Cc1ccc(S(=O)(=O)N2CCN(CC(=O)N/N=C\c3cccnc3)CC2)cc1 | u | 1% | 3%
CCC(C)NC(=O)Nc1ccc(C)cc1C (stereo not drawn) | x | x | 0%
Cc1noc(C)c1-c1nccc(N(C)Cc2ccco2)n1 | x | x | 14µM*
CC1CC2C3CCC4=CC(=O)C=C[C@@]4(C)[C@]3(F)C(O)C[C@]2(C)[C@]1(O)C(=O)COP(=O)(O)O (stereo partly drawn) | x | -18% | 2%
COC(CNC(=O)c1cccc(-n2c(=S)[nH]c3cc(Cl)ccc3c2=O)c1)OC | x | x | 6%
COc1ccc(-c2nc3ccccc3n2Cc2ccc(C)cc2)cc1 | -82* | -18% | 0%
COC(C(=O)Nc1ccc(F)cc1F)c1ccccc1 (stereo not drawn) | 0 | -2% | -7%
N#Cc1ccc(CS(=O)(=O)c2nc3ccccc3s2)cc1 | x | -3% | u
COc1ccc(C(=O)Nc2nc(C)cc(C)n2)cc1[N+](=O)[O-] | 0 | -2% | -2%
O=C(O)c1ccccc1SC1CC(=O)N(c2ccccc2)C1=O (stereo not drawn) | 64 | -4% | 2.5µM*
COc1ccc(C(=O)c2ccc(N3CCOCC3)cc2)c(OC)c1 | u | x | 1.1µM*
O=C(c1cc2nc(-c3cccs3)cc(C(F)(F)Cl)n2n1)N1CCCc2ccccc21 | 25 | u | -13%
CCN(CC)S(=O)(=O)c1ccc(/C(O)=C(\C#N)c2nc3ccccc3n2C)cc1 | 6 | -18% | 20µM*
SMILES | PNC inhibitor | HPGD block | ALDH1A1 block
CCc1ccccc1NC(=S)N(CCN1CCOCC1)Cc1ccccc1F | x | x | 1%
CCOc1cccc(/C=C2/NC(=O)N(CC(=O)Nc3cccc(C)c3)C2=O)c1O | x | x | 0%
COc1ccc(OC)c2c(C)cc(C)nc12 | 41 | -7% | 11%
CCC1(C)SC(N)=NN1C(C)=O (stereo not drawn) | x | x | 7%
COc1cc2c(cc1OC)CN(CC(=O)Nc1ccc(C)cc1)CC2 | -89* | -15% | u
CS(=O)(=O)Nc1ccc(C(=O)NCC2CCCO2)cc1 (stereo not drawn) | -25 | -11% | 7%
c1cncc(-c2csc(NCc3ccco3)n2)c1 | 18 | 14µM* | u
S=C(NNc1ccnc2cc(Cl)ccc12)Nc1ccccc1Cl | 16 | 25µM* | u
CC1(C)CC(=O)C2=C(C1)OC1=C(C(=O)CC(C)(C)C1)C2c1ccccc1 | 11 | -3% | 6%
Cc1cccc(OCCC(=O)N(C)CC(=O)Nc2cccc3ccccc23)c1 | u | -4% | -14%
CC(C)Oc1cccc(C(=O)NC(=S)Nc2cccc(C(F)(F)F)c2)c1 | -12 | -22% | 18µM*
CCOC(=O)C1(CCCc2ccccc2)CCN(C(=O)c2ccoc2)CC1 | x | x | 4µM*
O=C(Nc1ccc(N2CCCC2)cc1)c1cccc(-c2cc3ccccc3oc2=O)c1 | 7 | 8.9µM* | 2.2µM*
Cn1c(N)c(S(=O)(=O)N2CCN(Cc3ccccc3)CC2)c(=O)n(C)c1=O | x | x | -5%
O=C(Nc1cccc(S(=O)(=O)N2CCCCC2)c1)Nc1ccc(Cl)cc1Cl | 15 | -5% | -7%

Compound activity deposited in PubChem BioAssay by National Center for Advancing Translational Sciences (NCATS).
